# According to PMC11006913:
# Positions count from the first letter of the chain named.
# Columns and labels:
# Assay in all cases: PBM; 200 nM protein, PBS
# Conditions in all cases: dsDNA, one strand shown
# VENTX [1] = molecular target: T1, VENTX (Homo sapiens, UniProt O95231 78-163, R121Q)
# T1 sequence: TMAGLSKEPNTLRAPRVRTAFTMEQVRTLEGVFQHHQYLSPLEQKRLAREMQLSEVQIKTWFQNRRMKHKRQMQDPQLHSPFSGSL
# VENTX [2] = molecular target: T2, VENTX (Homo sapiens, UniProt O95231 78-163)
# T2 sequence: T1 sequence with Q44R
# VENTX [3] = molecular target: T3, VENTX (Homo sapiens, UniProt O95231 78-163, Y115F)
# T3 sequence: T1 sequence with Y38F, Q44R
# ALX1 [4] = molecular target: ALX1 (Homo sapiens, UniProt Q15699 118-204, L144V)
# Chain of ALX1 (Homo sapiens, UniProt Q15699 118-204, L144V) (Q15699 118-204 L144V): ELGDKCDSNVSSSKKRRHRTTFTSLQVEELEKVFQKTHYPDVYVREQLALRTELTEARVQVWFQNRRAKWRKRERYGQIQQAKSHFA
# ALX1 [5] = molecular target: ALX1 (Homo sapiens, UniProt Q15699 118-204, L144R)
# Chain of ALX1 (Homo sapiens, UniProt Q15699 118-204, L144R) (Q15699 118-204 L144R): as the sequence (Q15699 118-204 L144V) above, with V27R counted along it
# ALX1 [6] = molecular target: ALX1 (Homo sapiens, UniProt Q15699 118-204)
# Chain of ALX1 (Homo sapiens, UniProt Q15699 118-204) (Q15699 118-204): as the sequence (Q15699 118-204 L144V) above, with V27L counted along it
# ALX3 [7] = molecular target: ALX3 (Homo sapiens, UniProt O95076 139-225, N203Q)
# Chain of ALX3 (Homo sapiens, UniProt O95076 139-225, N203Q) (O95076 139-225 N203Q): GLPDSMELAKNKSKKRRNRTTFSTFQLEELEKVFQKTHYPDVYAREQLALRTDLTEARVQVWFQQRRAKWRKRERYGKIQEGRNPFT
# ALX3 [8] = molecular target: ALX3 (Homo sapiens, UniProt O95076 139-225)
# Chain of ALX3 (Homo sapiens, UniProt O95076 139-225) (O95076 139-225): as the sequence (O95076 139-225 N203Q) above, with Q65N counted along it
# VAX1 [9] = molecular target: VAX1 (Homo sapiens, UniProt Q5SQQ9 86-172)
# Chain of VAX1 (Homo sapiens, UniProt Q5SQQ9 86-172) (Q5SQQ9 86-172): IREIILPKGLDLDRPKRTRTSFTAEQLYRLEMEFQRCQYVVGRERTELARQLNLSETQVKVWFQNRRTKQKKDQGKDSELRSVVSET
# ALX3 [10] = molecular target: ALX3 (Homo sapiens, UniProt O95076 139-225, L168Q)
# Chain of ALX3 (Homo sapiens, UniProt O95076 139-225, L168Q) (O95076 139-225 L168Q): as the sequence (O95076 139-225 N203Q) above, with L30Q, Q65N counted along it
# ALX3 [11] = molecular target: ALX3 (Homo sapiens, UniProt O95076 139-225, L168V)
# Chain of ALX3 (Homo sapiens, UniProt O95076 139-225, L168V) (O95076 139-225 L168V): as the sequence (O95076 139-225 N203Q) above, with L30V, Q65N counted along it
# VAX1 [12] = molecular target: VAX1 (Homo sapiens, UniProt Q5SQQ9 86-172, T142I)
# Chain of VAX1 (Homo sapiens, UniProt Q5SQQ9 86-172, T142I) (Q5SQQ9 86-172 T142I): as the sequence (Q5SQQ9 86-172) above, with T57I counted along it
# ALX3 [13] = molecular target: ALX3 (Homo sapiens, UniProt O95076 139-225, N203S)
# Chain of ALX3 (Homo sapiens, UniProt O95076 139-225, N203S) (O95076 139-225 N203S): as the sequence (O95076 139-225 N203Q) above, with Q65S counted along it
# VAX1 [14] = molecular target: VAX1 (Homo sapiens, UniProt Q5SQQ9 86-172, K157R)
# Chain of VAX1 (Homo sapiens, UniProt Q5SQQ9 86-172, K157R) (Q5SQQ9 86-172 K157R): as the sequence (Q5SQQ9 86-172) above, with K72R counted along it
# HOXA2 [15] = molecular target: HOXA2 (Homo sapiens, UniProt O43364 129-215, R185T)
# Chain of HOXA2 (Homo sapiens, UniProt O43364 129-215, R185T) (O43364 129-215 R185T): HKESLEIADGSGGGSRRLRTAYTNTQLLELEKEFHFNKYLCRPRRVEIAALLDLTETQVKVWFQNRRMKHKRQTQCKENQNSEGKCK
# HOXA2 [16] = molecular target: HOXA2 (Homo sapiens, UniProt O43364 129-215, R185K)
# Chain of HOXA2 (Homo sapiens, UniProt O43364 129-215, R185K) (O43364 129-215 R185K): as the sequence (O43364 129-215 R185T) above, with T57K counted along it
# HOXA2 [17] = molecular target: HOXA2 (Homo sapiens, UniProt O43364 129-215, Y150S)
# Chain of HOXA2 (Homo sapiens, UniProt O43364 129-215, Y150S) (O43364 129-215 Y150S): as the sequence (O43364 129-215 R185T) above, with Y22S, T57R counted along it
# HOXA2 [18] = molecular target: HOXA2 (Homo sapiens, UniProt O43364 129-215)
# Chain of HOXA2 (Homo sapiens, UniProt O43364 129-215) (O43364 129-215): as the sequence (O43364 129-215 R185T) above, with T57R counted along it
# HOXD13 [19] = molecular target: HOXD13 (Homo sapiens, UniProt P35453 263-343, T313R)
# Chain of HOXD13 (Homo sapiens, UniProt P35453 263-343, T313R) (P35453 263-343 T313R): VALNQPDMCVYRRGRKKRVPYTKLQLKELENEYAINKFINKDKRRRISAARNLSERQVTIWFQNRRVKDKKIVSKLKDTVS
# NKX2-6 [20] = molecular target: T4, NKX2-6 (Homo sapiens, UniProt A6NCS4 118-204)
# T4 sequence: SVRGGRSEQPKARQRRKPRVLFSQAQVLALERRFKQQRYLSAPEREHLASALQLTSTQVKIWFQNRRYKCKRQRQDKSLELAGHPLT
# HOXD13 [21] = molecular target: HOXD13 (Homo sapiens, UniProt P35453 263-343)
# Chain of HOXD13 (Homo sapiens, UniProt P35453 263-343) (P35453 263-343): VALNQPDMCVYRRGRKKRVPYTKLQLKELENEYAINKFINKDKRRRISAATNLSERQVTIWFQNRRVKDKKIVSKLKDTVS
# HOXD13 [22] = molecular target: HOXD13 (Homo sapiens, UniProt P35453 263-343, T313A)
# Chain of HOXD13 (Homo sapiens, UniProt P35453 263-343, T313A) (P35453 263-343 T313A): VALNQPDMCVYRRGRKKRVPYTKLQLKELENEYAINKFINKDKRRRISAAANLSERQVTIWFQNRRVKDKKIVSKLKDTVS
# NKX2-6 [23] = molecular target: T5, NKX2-6 (Homo sapiens, UniProt A6NCS4 118-204, F151L)
# T5 sequence: T4 sequence with F34L
sequence,measurement,setting,value
AGTCTGCC,binding signal,VENTX [1],"8.03 upbm affinity estimate (log intensity, higher = more binding, comparable within an allelic series)"
same,binding signal,VENTX [2],"8.12 upbm affinity estimate (log intensity, higher = more binding, comparable within an allelic series)"
same,binding signal,VENTX [3],"8.07 upbm affinity estimate (log intensity, higher = more binding, comparable within an allelic series)"
same,binding signal,ALX1 [4],"6.46 upbm affinity estimate (log intensity, higher = more binding, comparable within an allelic series)"
same,binding signal,ALX1 [5],"6.59 upbm affinity estimate (log intensity, higher = more binding, comparable within an allelic series)"
same,binding signal,ALX1 [6],"6.61 upbm affinity estimate (log intensity, higher = more binding, comparable within an allelic series)"
ATCGATAA,binding signal,VENTX [1],"10.3 upbm affinity estimate (log intensity, higher = more binding, comparable within an allelic series)"
same,binding signal,VENTX [2],"11 upbm affinity estimate (log intensity, higher = more binding, comparable within an allelic series)"
same,binding signal,VENTX [3],"10.2 upbm affinity estimate (log intensity, higher = more binding, comparable within an allelic series)"
AGCGTGCC,binding signal,VENTX [1],"8.06 upbm affinity estimate (log intensity, higher = more binding, comparable within an allelic series)"
same,binding signal,VENTX [2],"7.96 upbm affinity estimate (log intensity, higher = more binding, comparable within an allelic series)"
same,binding signal,VENTX [3],"8.06 upbm affinity estimate (log intensity, higher = more binding, comparable within an allelic series)"
same,binding signal,ALX3 [7],"7.73 upbm affinity estimate (log intensity, higher = more binding, comparable within an allelic series)"
same,binding signal,ALX3 [8],"7.88 upbm affinity estimate (log intensity, higher = more binding, comparable within an allelic series)"
same,binding signal,VAX1 [9],"7.14 upbm affinity estimate (log intensity, higher = more binding, comparable within an allelic series)"
same,binding signal,ALX3 [10],"7.81 upbm affinity estimate (log intensity, higher = more binding, comparable within an allelic series)"
same,binding signal,ALX3 [11],"7.81 upbm affinity estimate (log intensity, higher = more binding, comparable within an allelic series)"
same,binding signal,VAX1 [12],"7.18 upbm affinity estimate (log intensity, higher = more binding, comparable within an allelic series)"
same,binding signal,ALX3 [13],"7.76 upbm affinity estimate (log intensity, higher = more binding, comparable within an allelic series)"
same,binding signal,VAX1 [14],"7.13 upbm affinity estimate (log intensity, higher = more binding, comparable within an allelic series)"
GGCGGCCC,binding signal,VENTX [1],"8.11 upbm affinity estimate (log intensity, higher = more binding, comparable within an allelic series)"
same,binding signal,VENTX [2],"8.22 upbm affinity estimate (log intensity, higher = more binding, comparable within an allelic series)"
same,binding signal,VENTX [3],"8.03 upbm affinity estimate (log intensity, higher = more binding, comparable within an allelic series)"
same,binding signal,HOXA2 [15],"7.21 upbm affinity estimate (log intensity, higher = more binding, comparable within an allelic series)"
same,binding signal,HOXA2 [16],"9.97 upbm affinity estimate (log intensity, higher = more binding, comparable within an allelic series)"
same,binding signal,HOXA2 [17],"10.3 upbm affinity estimate (log intensity, higher = more binding, comparable within an allelic series)"
same,binding signal,HOXA2 [18],"7.16 upbm affinity estimate (log intensity, higher = more binding, comparable within an allelic series)"
CCGGGACC,binding signal,VENTX [1],"8.02 upbm affinity estimate (log intensity, higher = more binding, comparable within an allelic series)"
same,binding signal,VENTX [2],"8.2 upbm affinity estimate (log intensity, higher = more binding, comparable within an allelic series)"
same,binding signal,VENTX [3],"7.98 upbm affinity estimate (log intensity, higher = more binding, comparable within an allelic series)"
same,binding signal,HOXD13 [19],"9.46 upbm affinity estimate (log intensity, higher = more binding, comparable within an allelic series)"
same,binding signal,NKX2-6 [20],"9.14 upbm affinity estimate (log intensity, higher = more binding, comparable within an allelic series)"
same,binding signal,HOXD13 [21],"9.43 upbm affinity estimate (log intensity, higher = more binding, comparable within an allelic series)"
same,binding signal,HOXD13 [22],"9.37 upbm affinity estimate (log intensity, higher = more binding, comparable within an allelic series)"
same,binding signal,NKX2-6 [23],"9.26 upbm affinity estimate (log intensity, higher = more binding, comparable within an allelic series)"
CGCCCGGA,binding signal,VENTX [1],"7.98 upbm affinity estimate (log intensity, higher = more binding, comparable within an allelic series)"
same,binding signal,VENTX [2],"7.85 upbm affinity estimate (log intensity, higher = more binding, comparable within an allelic series)"
same,binding signal,VENTX [3],"8.06 upbm affinity estimate (log intensity, higher = more binding, comparable within an allelic series)"
same,binding signal,HOXD13 [19],"9.55 upbm affinity estimate (log intensity, higher = more binding, comparable within an allelic series)"
same,binding signal,HOXD13 [21],"9.51 upbm affinity estimate (log intensity, higher = more binding, comparable within an allelic series)"
same,binding signal,HOXD13 [22],"9.62 upbm affinity estimate (log intensity, higher = more binding, comparable within an allelic series)"
CCCATTAG,binding signal,VENTX [1],"12.1 upbm affinity estimate (log intensity, higher = more binding, comparable within an allelic series)"
same,binding signal,VENTX [2],"13 upbm affinity estimate (log intensity, higher = more binding, comparable within an allelic series)"
same,binding signal,VENTX [3],"11.9 upbm affinity estimate (log intensity, higher = more binding, comparable within an allelic series)"
same,binding signal,VAX1 [9],"12.6 upbm affinity estimate (log intensity, higher = more binding, comparable within an allelic series)"
same,binding signal,VAX1 [12],"12 upbm affinity estimate (log intensity, higher = more binding, comparable within an allelic series)"
same,binding signal,VAX1 [14],"12.3 upbm affinity estimate (log intensity, higher = more binding, comparable within an allelic series)"
